Assay outcomes deposited in PubChem BioAssay by National Center for Advancing Translational Sciences (NCATS).
Sampled rows, rich in hits. Any-hit rate of the full collection: about 2.9%.
SNCA expr inh – Primary qHTS assay for inhibitors of alpha-synuclein gene (SNCA) expression | actives 0.17% (n = 140,000) | Potency, µM (series often up to 57.2 µM), inactives show top-dose activity change, negative = inhibition, usual class: inhibitors | HEK-293 SNCA-luciferase knock-in, luminescence, 24 h | AID 1671194, 2021;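 also: potency is read from the fitted curve at half-maximal effect; plate controls were DMSO cells for no effect and cell-free wells for full effect; nearly all actives have a fitted effect of over 45% in size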
KDM5B inh – Primary screen for KDM5B Histone Demethylases FDH-coupled qHTS; Lysine-specific demethylase 5B (Homo sapiens), Q9UGL1; KDM5B demethylase, FDH-coupled NADH fluorescence (FDH is formaldehyde dehydrogenase); Potency, µM (titrated, usually from 57.7 µM), hits mostly inhibitors; actives 2.6% (n = 220,000); AID 1347165, 2019; also: potency is read from the fitted curve at half-maximal effect; 0% is about no effect; nearly all actives have a fitted effect of over 70% in size
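Compound dilutions met 200 nM (final) KDM5BΔAP for 10 min at room temperature before substrate addition. The substrate mix held 12.5 µM H3K4me3 with cofactors 25 µM α-ketoglutarate and 50 µM Fe²⁺. NADH signal gain over 30 min defined activity.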
IP6K1 inhibitor – Primary qHTS assay for small molecule inhibitors of Inositol hexaphosphate kinase 1 (IP6K1); Inositol hexakisphosphate kinase 1 (Homo sapiens), Q92551; actives 0.81% (n = 140,000); IP6K1 kinase, ADP-Glo luminescence, 2 h; active compounds read low; activity change, % (series mostly up to about 58 µM); in the data active = activity change below about -25%; also: % is scaled to controls: 0 for no effect and ±100 for the full control effect
Target sequence (Q92551 whole entry, looked up): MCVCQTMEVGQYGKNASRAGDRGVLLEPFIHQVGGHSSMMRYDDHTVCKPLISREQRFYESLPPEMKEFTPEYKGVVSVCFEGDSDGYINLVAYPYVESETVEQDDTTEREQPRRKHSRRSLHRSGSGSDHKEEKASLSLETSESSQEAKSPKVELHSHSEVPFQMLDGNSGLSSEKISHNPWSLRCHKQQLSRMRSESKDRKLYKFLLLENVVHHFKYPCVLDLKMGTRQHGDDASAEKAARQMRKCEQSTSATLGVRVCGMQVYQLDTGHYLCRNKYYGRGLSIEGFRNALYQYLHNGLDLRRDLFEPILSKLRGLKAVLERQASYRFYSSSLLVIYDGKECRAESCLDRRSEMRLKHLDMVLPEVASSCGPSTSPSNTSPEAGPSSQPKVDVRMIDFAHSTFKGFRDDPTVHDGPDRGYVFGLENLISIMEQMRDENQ
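ADP-Glo luminescence measures ADP made by human IP6K1 during a 2 h RT reaction with ATP/IP6 (mix at 1.3 mM/130 uM); top library doses 57.5 and 19.1 uM final.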
SNCA viab count – GF-AFC viability counterscreen for inhibitors of alpha-synuclein gene (SNCA) expression. actives 0.12% (n = 150,000). Potency, µM (series often up to 57.1 µM), without a hit: top-dose activity change, negative = cytotoxicity, hits mostly cytotoxic. HEK-293-SNCA-luc viability, GF-AFC fluorescence, 24 h;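 also: potency is read from the fitted curve at half-maximal effect; 0% = DMSO-treated cells and -100% = medium-only wells without cells; nearly all actives have a fitted effect of over 30% in size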
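HEK-293-SNCA-luc cells (1500/well) plated 24 h, then exposed 24 h to a dilution series; GF-AFC added 30 min at 37C, fluorescence 405/540 nm; normalised to medium-only and DMSO wells, Hill fit.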
IP6K1 inh cnf – Confirmatory qHTS assay for small molecule inhibitors of Inositol hexaphosphate kinase 1 (IP6K1). recombinant IP6K1 kinase, ADP-Glo luminescence, 2 h. Potency, µM (series often up to 49 µM), for inactives: at the highest dose activity change, negative = inhibition, hits mostly inhibitors. actives 13% (n = 1,200). shares compounds with IP6K1 inhibitor; also: potency is read from the fitted curve at half-maximal effect; % is scaled to controls: 0 for no effect and ±100 for the full control effect; nearly all actives have a fitted effect of over 65% in size
* = called active by the depositor; [ ] = another dose, or the depositor's remark. Unless noted, calls follow the shape of the dose curve; as a rule, active = well fitted curve in the direction sought with a large enough effect; inconclusive = small, poorly fitted or top-dose-only effect, or another doubt; inactive = no such curve, though single readings can be large; an effect the other way counts as inactive or inconclusive.

What do the screens show for `O=C(NCc1ccccc1)C1CCN(C(=O)c2ccc(-c3cccs3)cc2)CC1`?
IP6K1 inhibitor: -11

Results for CCc1ccc(C(=O)Nc2cc(CN3CCN(C)CC3)cc(C(F)(F)F)c2)cc1C#Cc1cnc2ccnn2c1 ?
SNCA expr inh: 24µM*; IP6K1 inhibitor: -39*; SNCA viab count: inconclusive; IP6K1 inh cnf: inconclusive

How did Cc1ccc(S(=O)(=O)c2cnc(SCC(=O)Nc3ccc4c(c3)OCCO4)[nH]c2=O)cc1 do in these assays?
SNCA expr inh: 20%; KDM5B inh: inactive; IP6K1 inhibitor: -30*; SNCA viab count: -4%; IP6K1 inh cnf: inconclusive

What do the screens show for `C[C@@H]1CN(c2cc(C3CC(O)C3)ncn2)C[C@H](C)O1` (stereo partly drawn)?
SNCA expr inh: 3%; KDM5B inh: inactive; IP6K1 inhibitor: -31*; SNCA viab count: -3%; IP6K1 inh cnf: -1%

What do the screens show for `O=Cc1cccc(-c2cncnc2)c1`?
SNCA expr inh: 0%[87.6 µM]; KDM5B inh: inactive; IP6K1 inhibitor: -1; SNCA viab count: 0%[87.6 µM]

Results for COC(=O)c1ccccc1NC(=O)c1sc2nc(C)cc(C)c2c1NC(=O)c1ccccc1OC ?
SNCA expr inh: -21%; KDM5B inh: inconclusive; IP6K1 inhibitor: -30*; SNCA viab count: 8%; IP6K1 inh cnf: 8%

How did O=C(NCc1cnccn1)c1nc(-c2ccccc2)cc2[nH]ccc12 do in these assays?
SNCA expr inh: -29%[87.6 µM]; KDM5B inh: inactive; IP6K1 inhibitor: -8; SNCA viab count: -4%[87.6 µM]

How did COCCN1Cc2ccc(NCC(C)C)nc2C(C)(C(=O)Nc2ccc(OC)cc2)C1 (stereo not drawn) do in these assays?
SNCA expr inh: -19%[87.6 µM]; KDM5B inh: inconclusive; IP6K1 inhibitor: 24; SNCA viab count: inconclusive

How did Fc1ccc(Nc2nc(-c3cccc(Cl)c3)c3c(n2)-c2ccccc2OC3)c(F)c1 do in these assays?
SNCA expr inh: 5%; KDM5B inh: inconclusive; IP6K1 inhibitor: -27*; SNCA viab count: 5%; IP6K1 inh cnf: -7%

Results for O=C(C1CCCC1)N1CCc2nc(C3CC3)nc(-c3ccc(Cl)cc3)c2C1 ?
SNCA expr inh: -3%; KDM5B inh: inactive; IP6K1 inhibitor: 8; SNCA viab count: 4%

How did CC(OC(=O)c1cccc(S(=O)(=O)N(C)C)c1)C(=O)c1ccccc1 (stereo not drawn) do in these assays?
KDM5B inh: inactive

How did O=C(c1ccccc1)N1Cc2[nH]cnc2C[C@H]1c1nc(-c2ccc(Cl)cc2)no1 do in these assays?
SNCA expr inh: inconclusive; KDM5B inh: inactive; IP6K1 inhibitor: -39*; SNCA viab count: -19%[87.6 µM]; IP6K1 inh cnf: inconclusive

Results for c1cn(-c2ccc(-c3nc(C4CCOC4)no3)cc2)cn1 (stereo not drawn) ?
SNCA expr inh: 10%; KDM5B inh: inactive; IP6K1 inhibitor: -28*; SNCA viab count: -6%; IP6K1 inh cnf: -14%

How did CCOC(=O)c1cnc2ccc(-c3cncc(NS(=O)(=O)c4ccccc4)c3)cn12 do in these assays?
IP6K1 inhibitor: -10; SNCA viab count: -7%; IP6K1 inh cnf: inconclusive

What do the screens show for `Cc1ccsc1/C=C/C1=NCCCN1C`?
SNCA expr inh: -10%[25.6 µM]; IP6K1 inhibitor: -33*; SNCA viab count: -3%[23.9 µM]; IP6K1 inh cnf: -1%

What do the screens show for `O=C(c1cc(O)c(O)c(O)c1)c1ccc(O)c(O)c1O`?
SNCA expr inh: -43%[25.6 µM]; IP6K1 inhibitor: -67*; SNCA viab count: -5%[23.9 µM]; IP6K1 inh cnf: -27%

How did Cn1cc(-c2ccc3nnc(Sc4ccc5ncccc5c4)n3n2)cn1 do in these assays?
SNCA expr inh: 20%; SNCA viab count: -5%

What do the screens show for `COC[C@H]1C[C@@H](N(C)C)[C@H](O)[C@@H]1O`?
SNCA expr inh: 18%[87.6 µM]; KDM5B inh: inactive; IP6K1 inhibitor: -25*; SNCA viab count: 4%[87.6 µM]; IP6K1 inh cnf: inconclusive

How did Cc1ccc(-n2ncc3c(N4CCCCCC4)ncnc32)cc1Cl do in these assays?
SNCA expr inh: 9%; KDM5B inh: inactive; IP6K1 inhibitor: 10; SNCA viab count: 2%

Results for CCOC(=O)c1cc(S(=O)(=O)N(C)CC(=O)Nc2ccc(F)c(Cl)c2)cn1C ?
KDM5B inh: inactive

How did NS(=O)(=O)c1ccc(Nc2nc(OCC3CCCCC3)c3[nH]cnc3n2)cc1 do in these assays?
SNCA expr inh: 11%; IP6K1 inhibitor: -47*; SNCA viab count: inconclusive; IP6K1 inh cnf: 4.1µM*

What do the screens show for `COc1ccccc1NC(=O)C1=C(C)Nc2nc3ccccc3n2C1c1cccc(Br)c1` (stereo not drawn)?
SNCA expr inh: 0%; KDM5B inh: inconclusive; IP6K1 inhibitor: -26*; SNCA viab count: 9%; IP6K1 inh cnf: -2%

What do the screens show for `CCOc1cccc(CN(C)Cc2cn[nH]c2-c2ccc(F)cc2)c1O`?
SNCA expr inh: -5%; KDM5B inh: inconclusive; IP6K1 inhibitor: 0; SNCA viab count: -1%

Results for C=CCNC(=O)Cc1ccc(N(Cc2cccc(F)c2)C(=O)c2ccco2)cc1 ?
SNCA expr inh: -28%; KDM5B inh: inactive; IP6K1 inhibitor: -1; SNCA viab count: -8%

Results for CCN(C(=O)CSc1nc(-c2ccccc2)no1)c1cccc(C)c1 ?
SNCA expr inh: inconclusive; KDM5B inh: inactive; IP6K1 inhibitor: -44*; SNCA viab count: inconclusive; IP6K1 inh cnf: 31%

How did CC(C)CNC(=O)c1ccc2nc(-c3ccnc(Cl)c3)oc2c1 do in these assays?
SNCA expr inh: 15%; IP6K1 inhibitor: 7; SNCA viab count: 4%

What do the screens show for `NC(=O)c1cc(S(=O)(=O)NCc2cccc(Br)c2)cs1`?
SNCA expr inh: -22%; KDM5B inh: inactive; IP6K1 inhibitor: -30*; SNCA viab count: -2%; IP6K1 inh cnf: -15%

How did O=C(c1ccc(-c2ncc3cnc(-c4cccc(F)c4)cn23)cc1)N1CC(O)C1 do in these assays?
SNCA expr inh: 17%[87.6 µM]; KDM5B inh: inconclusive; IP6K1 inhibitor: -29*; SNCA viab count: 3%[87.6 µM]; IP6K1 inh cnf: -14%

How did CCOc1ccccc1NC(=O)Cn1nc2c3cc(F)ccc3n(Cc3cccc(C)c3)cc-2c1=O do in these assays?
SNCA expr inh: 7%; KDM5B inh: inactive; IP6K1 inhibitor: -34*; SNCA viab count: -5%; IP6K1 inh cnf: 9%

How did CN(C)C(=O)c1n[nH]c2c1CN(C(=O)c1ccc(F)cc1)CC2 do in these assays?
SNCA expr inh: 13%; KDM5B inh: inactive; IP6K1 inhibitor: -7; SNCA viab count: 5%
